Compounds without any hit were thinned out: in the full panel of roughly 83,000, 20% have a hit.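 Plates (96-well) were seeded with cells, treated with compound at one concentration, and incubated for 48 hours before percent growth was determined.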 Values without a mark were called inactive. Activity calls are given as the source filed them. The calls were made as follows: active = growth percent below 10; inactive = the rest.

Test systems include HCT-15 colon; HT29 colon; SNB-75 CNS; SNB-19 CNS; U251 CNS; PC-3 prostate; SK-MEL-5 melanoma; UACC-62 melanoma; LOX IMVI melanoma.
What all share (assay): NCI-60 one-dose screen, 48 h (100 = growth as untreated, 0 = no growth, -100 = all killed)
Conditions in all cases: 10 µM unless noted

On to `CNCc1ccccc1CN(CC(=O)Nc1ccc2c(c1)CC1(C2)C(=O)Nc2ncccc21)C(=O)C(C)(C)C` (stereo unspecified), for which the growth in the assay on HCT-15 colon is 111%; with HT29 colon, 105%; in the assay on SNB-75 CNS, 83.2%; with SNB-19 CNS it was 103%; with U251 CNS, 103%; in the assay on PC-3 prostate it was 98%. Also, the values for the growth with SK-MEL-5 melanoma, in the assay on UACC-62 melanoma and with LOX IMVI melanoma were 103%, 99.8% and 97.4%, respectively.
Turning to `COc1cc2nccc(Oc3ccc(NC(=O)C4(C(=O)Nc5c(F)cc(F)cc5F)CC4)cc3)c2cc1Oc1ccc(N)cn1`, the growth is 45.5% in the assay on HCT-15 colon; 34.8% in the assay on HT29 colon; 21.7% with SNB-75 CNS; 78.7% in the assay on SNB-19 CNS; 67.3% in the assay on U251 CNS; 51.5% with PC-3 prostate. For the same compound, the growth is 29% in the assay on SK-MEL-5 melanoma, 24.4% with UACC-62 melanoma and 49.4% in the assay on LOX IMVI melanoma.
With `CCN(CC)CCCC(C)Nc1cnc(C(=O)Nc2cccc3ccc(OC)nc23)cn1` (stereo unspecified), the growth with HCT-15 colon was -25.6% (active); in the assay with HT29 colon, -47.2% (active); in the assay with SNB-75 CNS, 75.9%; with SNB-19 CNS, 94.9%; in the assay on U251 CNS it was 56.1%; in the assay on PC-3 prostate, 69.5%. Also, the growth is 5.4% (active) with SK-MEL-5 melanoma, -57.8% (active) in the assay on UACC-62 melanoma and -89.9% (active) in the assay with LOX IMVI melanoma.
As to `C/C=C(\C)C(C(=O)NC1CCCCC1)N(C(=O)C1CCc2cc(F)ccc2O1)c1ccc([N+](=O)[O-])cc1` (stereo unspecified), the growth with HCT-15 colon was 74%; in the assay on HT29 colon it was 74.4%; with SNB-75 CNS, 72.8%; in the assay with SNB-19 CNS it was 85.7%; with U251 CNS, 93.1%; with PC-3 prostate, 72.7%. Besides, the growth in the assay with SK-MEL-5 melanoma was 42.1%; in the assay with UACC-62 melanoma, 70.1%; in the assay on LOX IMVI melanoma it was 87.7%.
As to `COc1ccc(NC(=O)/C=C/c2ccc(Cl)c(Cl)c2)cn1`, the growth with HCT-15 colon was 51.6%; in the assay with HT29 colon, 93.5%; in the assay on SNB-75 CNS, 102%; in the assay on SNB-19 CNS, 91.2%; in the assay on U251 CNS, 87.4%; with PC-3 prostate, 74.3%. For the same compound, the growth was 71.4% in the assay on SK-MEL-5 melanoma, 77.6% in the assay with UACC-62 melanoma and 93.6% with LOX IMVI melanoma.
Turning to `COc1ccc(C2C3CCc4ccccc4C3=NN2C(=O)c2cc(OC)c(OC)c(OC)c2)cc1O` (stereo unspecified), the growth in the assay with HCT-15 colon was 109%; in the assay with HT29 colon, 104%; with SNB-75 CNS it was 89.4%; in the assay with SNB-19 CNS, 109%; with U251 CNS it was 108%; in the assay with PC-3 prostate, 92.2%. The growth was 104% with SK-MEL-5 melanoma, 105% in the assay with UACC-62 melanoma and 94.6% in the assay on LOX IMVI melanoma.
With `CNCc1cccc2c1OCCOCCOCCC(C)S(=O)(=O)c1ccc(cc1)-c1cnc(N)c(n1)C(=O)N2` (stereo unspecified), the growth was 17.8% in the assay on HCT-15 colon; 15.1% in the assay on HT29 colon; 10.5% with SNB-75 CNS; 53.8% with SNB-19 CNS; 19.2% in the assay with U251 CNS; 32.3% in the assay on PC-3 prostate. Also, the growth is 78.8% with SK-MEL-5 melanoma, 60.6% in the assay on UACC-62 melanoma and 48.8% in the assay on LOX IMVI melanoma.
As to `CN1CCN(Cc2ccc(NC(=O)c3cncc(C#Cc4ccc(N)nc4)c3)cc2C(F)(F)F)CC1`, the growth in the assay with HCT-15 colon is 7.71% (active); in the assay on HT29 colon, 3.36% (active); in the assay with SNB-75 CNS, 4.55% (active); in the assay on SNB-19 CNS, 37.2%; with U251 CNS it was 14.9%; in the assay with PC-3 prostate, 15.6%. The figures for the growth in the assay on SK-MEL-5 melanoma, with UACC-62 melanoma and in the assay on LOX IMVI melanoma were -5.69% (active), -5.85% (active) and -25.8% (active), respectively.
In the case of `CC(=O)N(C)c1ccc(Nc2cc(C)[nH]c3ccc4ncnc4c23)cc1`, the growth is 82.5% in the assay on HCT-15 colon; 48% in the assay on HT29 colon; 55% with SNB-75 CNS; 58.7% with SNB-19 CNS; 49.9% in the assay with U251 CNS; 50.5% in the assay with PC-3 prostate. Further, the results for the growth in the assay with SK-MEL-5 melanoma, in the assay with UACC-62 melanoma and with LOX IMVI melanoma were 51.4%, 62.7% and 36.1%, respectively.
For the compound `CN1CCN(Cc2ccc(NC(=O)c3cccc(C#Cc4cnc(N)c5ncccc45)c3F)cc2C(F)(F)F)CC1`, the growth in the assay on HCT-15 colon was -57.2% (active); in the assay with HT29 colon it was -55.5% (active); with SNB-75 CNS, 53.9%; in the assay with SNB-19 CNS it was 96.4%; in the assay with U251 CNS, -88.2% (active); in the assay on PC-3 prostate it was 30.7%. Moreover, the growth in the assay with SK-MEL-5 melanoma is 44.1%; in the assay with UACC-62 melanoma, 55.5%; with LOX IMVI melanoma, -88.8% (active).
As for `F`, the growth in the assay with HCT-15 colon is 57.4% [6.87 mM]; in the assay on HT29 colon, 1.64% [6.87 mM] (active); with SNB-75 CNS, 11.4% [6.87 mM]; in the assay on SNB-19 CNS, 41.2% [6.87 mM]; with U251 CNS, 17% [6.87 mM]; in the assay with PC-3 prostate, 33% [6.87 mM]. In addition, the growth in the assay with SK-MEL-5 melanoma is -66.1% [6.87 mM] (active); with UACC-62 melanoma, -74.4% [6.87 mM] (active); in the assay with LOX IMVI melanoma, 1.06% [6.87 mM] (active).
As to `COc1ccc(NC(=O)c2ccc(C(F)(F)F)nc2Nc2ccc(Cl)cc2C)cc1Cl`, the growth with HCT-15 colon is 22.4%; in the assay with HT29 colon it was 26.6%; in the assay on SNB-75 CNS, 35%; in the assay on SNB-19 CNS it was 30%; with U251 CNS, 20.3%; in the assay on PC-3 prostate, 10.2%. Besides, the figures for the growth in the assay with SK-MEL-5 melanoma, in the assay with UACC-62 melanoma and in the assay with LOX IMVI melanoma were 28.2%, 15.3% and 13.4%, respectively.
Consider `C=C(C)[C@@H]1CC[C@]2(C)[C@H](CC=C3[C@@H]4C[C@](C)(C(=O)N5CCN(C)CC5)CC[C@]4(C)CC[C@]32C)[C@@]1(C)CCC#N`, for which the growth in the assay on HCT-15 colon was 38.2%; in the assay with HT29 colon, 33.2%; with SNB-75 CNS, 79.1%; with SNB-19 CNS, 89.4%; in the assay with U251 CNS, 50%; in the assay on PC-3 prostate, 30.6%. For the same compound, the results for the growth in the assay on SK-MEL-5 melanoma, in the assay on UACC-62 melanoma and with LOX IMVI melanoma were 18.9%, 53.5% and 47.6%, respectively.
With `CCN(CC)CCCC(C)Nc1cnc(C(=O)Nc2cc(C)cc3cccnc23)cn1` (stereo unspecified), the growth is 59.9% in the assay on HCT-15 colon; 37.3% in the assay on HT29 colon; 78.3% in the assay with SNB-75 CNS; 89.2% in the assay with SNB-19 CNS; 78.4% in the assay with U251 CNS; 83.1% with PC-3 prostate. The growth with SK-MEL-5 melanoma is 83.1%; with UACC-62 melanoma it was 98.6%; in the assay on LOX IMVI melanoma, 87%.

The record behind these values is PubChem BioAssay (NCI).
